The antibiotic and cytotoxicity screens of Wong et al. (2023)
Screen size: about 39,000 compounds; about 3,300 (8.5%) were called active. What follows is part of a selection rich in actives, with near analogues and random picks from the rest.

These compounds were tested on HepG2 (assay: cytotoxicity call (relative viability < 0.9)). Details: 10 µM.

| Structure (SMILES) | cytotoxicity call |
| --- | --- |
| CCCNC(=O)N1C[C@H](C)[C@H](OC)CN(C)C(=O)c2cc(NS(=O)(=O)CC(F)(F)F)ccc2OC[C@@H]1C | inactive |
| C[C@@H]1CN([C@H](C)CO)C(=O)CCCn2nncc2CO[C@@H]1CN(C)S(=O)(=O)c1cccc(C#N)c1 | inactive |
| C[C@@H]1CN([C@H](C)CO)C(=O)c2cc(NC(=O)C3CCCCC3)ccc2O[C@@H](C)CCCCO[C@H]1CN(C)Cc1ccncc1 | inactive |
| OC[C@@H]1CC[C@@H]2O[C@H](CCc3ccc(C#Cc4ccccc4)cc3)[C@@H](n3cc(-c4ccccc4)nn3)C[C@@H]2O1 | active |
| Nc1ccc(Cl)nn1 | inactive |
| C[C@H]1CN([C@@H](C)CO)C(=O)c2cc(NC(=O)Nc3ccc(C(F)(F)F)cc3)ccc2O[C@H]1CN(C)S(C)(=O)=O | inactive |
| Brc1ccc(CSc2c[nH]c3ccccc23)cc1 | active |
| C[C@@H]1CN([C@H](C)CO)C(=O)c2cccc(NC(=O)NC3CCCCC3)c2O[C@@H]1CN(C)Cc1ccc(C(F)(F)F)cc1 | active |
| C[C@H](CO)N1C[C@H](C)[C@@H](CN(C)Cc2cccc(C(F)(F)F)c2)OCc2ccccc2-c2ccccc2C1=O | inactive |
| CCCCCCCCCCCCCCCc1cccc(OCC)c1C(=O)Nc1ccc(Cl)c(C(F)(F)F)c1 | inactive |
| C(=N\c1nc2ccccc2[nH]1)/N(c1ccccc1)c1ccccc1 | active |
| C[C@@H]1CN([C@H](C)CO)C(=O)c2cccc(NC(=O)Nc3ccc(F)cc3)c2O[C@H]1CN(C)CC1CCCCC1 | inactive |
| C[C@H](CO)N1C[C@H](C)[C@H](CN(C)C(=O)Nc2ccc(F)cc2)OCCCC[C@H](C)Oc2ccc(NC(=O)c3ccncc3)cc2C1=O | inactive |
| C[C@H](CO)N1C[C@H](C)[C@H](CN(C)S(=O)(=O)c2ccc3c(c2)OCCCO3)OCc2cnnn2CCCC1=O | inactive |
| Cc1ccc(S(=O)(=O)Nc2ccc3c(c2)C(=O)N([C@H](C)CO)C[C@H](C)[C@H](CN(C)CC2CC2)O3)cc1 | inactive |
| C[C@@H]1CN([C@H](C)CO)C(=O)c2cc(NS(C)(=O)=O)ccc2O[C@H]1CN(C)Cc1ccc(C(=O)Nc2ccccc2N)cc1 | inactive |
| O=C(N[C@H](c1ccc(F)cc1)c1ccc2ccccc2n1)C1CCN(CCOc2ccc(Cl)cc2Cl)CC1 | inactive |
| C[C@H]1CN([C@@H](C)CO)C(=O)Cc2cc(NC(=O)CCN3CCOCC3)ccc2O[C@H]1CN(C)Cc1ccc(C(=O)O)cc1 | inactive |
| C[C@@H]1CN([C@@H](C)CO)C(=O)c2c(c3ccccc3n2C)-c2ccccc2CO[C@@H]1CN(C)Cc1ccc(Cl)c(Cl)c1 | inactive |
| C[C@@H]1CCCCO[C@@H](CN(C)Cc2ccccc2)[C@@H](C)CN([C@H](C)CO)C(=O)c2cc(NC(=O)Nc3ccccc3)ccc2O1 | inactive |
| C[C@@H]1CCCCO[C@@H](CN(C)CC2CCCCC2)[C@@H](C)CN([C@@H](C)CO)C(=O)c2cc(NC(=O)Nc3ccc(F)cc3)ccc2O1 | inactive |
| C[C@@H]1CN([C@@H](C)CO)C(=O)c2cc(C#Cc3ccccc3)cnc2O[C@@H]1CN(C)S(=O)(=O)c1ccccc1F | active |

| Structure (SMILES) | cytotoxicity call |
| --- | --- |
| COCC(=O)N1C[C@H](C)[C@@H](OC)CN(C)C(=O)c2cc(NC(=O)Nc3ccccc3)ccc2OC[C@@H]1C | inactive |
| C[C@H](CO)N1C[C@H](C)[C@H](CN(C)C(=O)NC2CCCCC2)OCCCC[C@H](C)Oc2ccc(NC(=O)c3ccncc3)cc2C1=O | inactive |
| COc1ccc(S(=O)(=O)N(C)C[C@@H]2Oc3ccc(NS(=O)(=O)c4cccs4)cc3C(=O)N([C@H](C)CO)C[C@@H]2C)cc1 | active |
| CC[C@H](C(=O)N1CCCC[C@H]1C(=O)O[C@H](CCc1ccc(OC)c(OC)c1)c1cccc(OCC(=O)NCCNC(=O)COc2cccc([C@@H](CCc3ccc(OC)c(OC)c3)OC(=O)[C@@H]3CCCCN3C(=O)[C@@H](CC)c3cc(OC)c(OC)c(OC)c3)c2)c1)c1cc(OC)c(OC)c(OC)c1 | inactive |
| C/C=C/c1ccc(OC)cc1 | inactive |
| COc1ccc(S(=O)(=O)Nc2cccc3c2O[C@H](CN(C)S(=O)(=O)c2c(C)noc2C)[C@@H](C)CN([C@H](C)CO)C3=O)cc1 | inactive |
| Cc1[nH]c(=O)[nH]c(=O)c1/C=C/C(=O)O | inactive |
| COc1ccc(S(=O)(=O)Nc2ccc3c(c2)C(=O)N([C@H](C)CO)C[C@H](C)[C@H](CN(C)S(=O)(=O)c2cccs2)O3)cc1 | inactive |
| COC(=O)CCCCCCC(=O)Nc1ccc([C@H]2O[C@H](CSc3nc(-c4ccccc4)c(-c4ccccc4)o3)C[C@H](c3ccc(NC(=O)CCCCCCC(=O)OC)cc3)O2)cc1 | inactive |
| CC(=O)N[C@H]1[C@H](O[C@@H]2[C@@H](O)[C@H](C)O[C@@H](Oc3ccc4c(=O)c(-c5ccc(O)cc5)coc4c3)[C@@H]2O)O[C@H](CO)[C@@H](O[C@@H]2O[C@@H](C)[C@H](O)[C@@H](O)[C@H]2O)[C@@H]1O | inactive |
| C[C@H]1CN([C@@H](C)CO)C(=O)c2cccc(NS(=O)(=O)c3ccccc3)c2O[C@H]1CN(C)Cc1ccc(Cl)c(Cl)c1 | inactive |
| COc1ccc(NC(=O)Nc2ccc3c(c2)C(=O)N([C@H](C)CO)C[C@@H](C)[C@H](CN(C)Cc2ccc(-c4ccccc4)cc2)O3)cc1 | active |
| COCC(=O)N(C)C[C@@H]1Oc2cc(-c3ccc(C#N)cc3)ccc2S(=O)(=O)N([C@H](C)CO)C[C@@H]1C | inactive |
| C[C@@H]1CN([C@H](C)CO)C(=O)Cc2cc(NC(=O)CCC(F)(F)F)ccc2O[C@@H]1CN(C)Cc1ccc(Oc2ccccc2)cc1 | active |
| Cc1noc(C)c1S(=O)(=O)Nc1ccc2c(c1)C(=O)N([C@H](C)CO)C[C@H](C)[C@@H](CN(C)C(=O)NC1CCCCC1)O2 | inactive |
| Cc1noc(C)c1NC(=O)N(C)C[C@H]1Oc2ccc(NC(=O)NC(C)C)cc2CC(=O)N([C@H](C)CO)C[C@H]1C | inactive |
| COC(=O)[C@H](Cc1ccc(-n2cc(-c3cccc(/C=C/C(=O)NO)c3)nn2)cc1)N1CC2=C[C@H]([C@@H](O)Cc3ccccc3)n3c(=O)n(C)c(=O)n3[C@@H]2[C@@H](C2CC2)O1 | active |
| COc1ccc(cc1)CN1CC[C@]2(CC1)CN([C@@H](CO)c1[nH]c3cc(ccc3c12)OC)C(=O)Nc1ccc(cc1)F | active |
| O=C(Cn1cc([N+](=O)[O-])cn1)n1cccn1 | inactive |
| COc1cccc(S(=O)(=O)N2C[C@H](O)COC[C@H]3O[C@@H](CC(=O)N4CCOCC4)CC[C@@H]32)c1 | inactive |
| COc1ccc(S(=O)(=O)N(C)C[C@H]2OCCCC[C@H](C)Oc3ccc(NC(=O)c4ccccc4)cc3C(=O)N([C@H](C)CO)C[C@H]2C)cc1 | inactive |
| C[C@@H]1CN([C@@H](C)CO)C(=O)c2cc(NC(=O)Cn3cnnn3)ccc2O[C@@H]1CN(C)S(=O)(=O)c1ccc(F)cc1 | inactive |

| Structure (SMILES) | cytotoxicity call |
| --- | --- |
| CCCNS(=O)(=O)c1c[nH]c(C(=O)OC)c1 | inactive |
| C[C@@H]1CCCCO[C@H](CN(C)Cc2ccc(C(=O)Nc3ccccc3N)cc2)[C@@H](C)CN([C@@H](C)CO)C(=O)c2cc(N(C)C)ccc2O1 | inactive |
| O=C1NC2=C(C(=O)OC2)[C@H](c2ccccc2)N1 | active |
| C[C@H]1CN([C@@H](C)CO)C(=O)c2cc(NC(=O)CCCN(C)C)ccc2O[C@@H]1CN(C)Cc1ccccc1 | inactive |
| C[C@H](CO)N1C[C@H](C)[C@H](CN(C)C(=O)N[C@H](C)c2ccccc2)OCc2ccccc2-c2c(n(C)c3ccccc23)C1=O | inactive |
| COc1ccc([Si](C)(C)[C@H]2[C@H](CCn3cc([C@H](O)c4ccccc4)nn3)O[C@@]3(C(=O)N(C)c4c(Br)cc(C)cc43)[C@@H]2C)cc1 | active |
| CCOC(=O)c1nnn(-c2nonc2N)c1CN1CCSCC1 | inactive |
| CC(C)(C)[S@@](=O)N1Cc2cc(C(=O)N3CCCCC3)nc(-c3cccc(-c4ccc(F)cc4)c3)c2[C@H]1CCO | inactive |
| Cc1ccc(S(=O)(=O)N(C)C[C@@H]2Oc3ccc(NS(=O)(=O)c4ccc(F)cc4)cc3CC(=O)N([C@H](C)CO)C[C@H]2C)cc1 | inactive |
| COc1ccc(C#Cc2ccc3c(c2)O[C@H](CN(C)S(=O)(=O)c2ccccc2F)[C@H](C)CN([C@@H](C)CO)S3(=O)=O)cc1 | inactive |
| COCC(=O)N1CC(=O)N2[C@H](CO)[C@@H](c3ccc(C#Cc4cccnc4)cc3)[C@H]2C1 | inactive |
| O=C(CCCCCCC(=O)N/N=C/[C@@H](O)[C@H](O)[C@H](O)CO)NO | inactive |
| CC(C)NC(=O)Nc1cccc2c1O[C@@H](CN(C)Cc1ccc(Oc3ccccc3)cc1)[C@@H](C)CN([C@H](C)CO)C2=O | inactive |
| COc1ccc(NC(=O)Nc2ccc3c(c2)CC(=O)N([C@@H](C)CO)C[C@@H](C)[C@@H](CN(C)C(=O)Nc2ccc(C(F)(F)F)cc2)O3)cc1 | inactive |
| C[C@H](CO)N1C[C@H](C)[C@@H](CN(C)Cc2ccc(Oc3ccccc3)cc2)Oc2ccc(NC(=O)NC3CCCCC3)cc2C1=O | active |
| CCOC(=O)N1CCN(C[C@@H](O)Cn2c(=O)c3c(ncn3C)n(C)c2=O)CC1 | inactive |
| CN(C)C=C(C=[N+](C)C)c1[nH]ncc1N | inactive |
| CC(C)NC(=O)Nc1ccc2c(c1)C(=O)N([C@@H](C)CO)C[C@@H](C)[C@H](CN(C)C(=O)Nc1ccc(F)cc1)OCCCC[C@@H](C)O2 | inactive |
| Cc1noc(C)c1NC(=O)N(C)C[C@@H]1OCCCC[C@H](C)Oc2ccc(NC(=O)NC3CCCCC3)cc2C(=O)N([C@@H](C)CO)C[C@@H]1C | inactive |
| CN(C)CCCNC(=O)C[C@@H]1CC[C@@H]2[C@H](COc3ccc(NC(=O)NC4CCCC4)cc3C(=O)N2C)O1 | inactive |
| C[C@H](CO)N1C[C@H](C)[C@H](CN(C)Cc2ccc(-c3ccccc3)cc2)Oc2ccc(NS(=O)(=O)c3ccc(F)cc3)cc2C1=O | inactive |
